Data from the supplement of paper PMC13380429.

Key:
[1] = tested on: Vero E6 infected with SARS-CoV-2; experiment: morphology score (similarity to uninfected cells); higher = more like uninfected cells; conditions: 24 h
[2] = tested on: Vero E6 infected with SARS-CoV-2; experiment: SARS-CoV-2 infection rate relative to infected DMSO; higher = more infection, active = 60 or less; conditions: 24 h

SMILES | morphology score [1] | SARS-CoV-2 infection rate [2]
Nc1nc2cc(-c3ccc4ncc(C(=O)N5CCOCC5)n4c3)ccc2o1 (10 µM) | 0.241 | 92% (inactive)
O=C(c1cncc(Br)c1)N1CCC(N2CCCC2)CC1 (10 µM) | 0.146 | 108% (inactive)
Cc1cccc(C)c1OCC(C)N (configuration not stated) [mexiletine] (10 µM) | -0.0725 | 112% (inactive)
COc1ccc(NC(=O)c2ccc(-c3ccc(-c4noc(C)n4)cc3C)cc2)cc1N1CCN(C)CC1 (0.833333 µM) | 0.0674 | 102% (inactive)
C[C@@H](C1=C(CCN(C)C)Cc2ccccc21)c1ccccn1 (racemic) [dimetindene] (10 µM) | 0.121 | 94.8% (inactive)
CS[C@H]1SC[C@H]2C(=O)N(C)[C@@H](C(C)C)C(=O)OC[C@@H](NC(=O)c3cnc4ccccc4n3)C(=O)N[C@@H](C)C(=O)N(C)[C@@H]1C(=O)N(C)[C@@H](C(C)C)C(=O)OC[C@@H](NC(=O)c1cnc3ccccc3n1)C(=O)N[C@@H](C)C(=O)N2C [echinomycin] (0.833333 µM) | -0.0512 | 96% (inactive)
OCc1c[nH]c2ccccc12 [indole-3-carbinol] (10 µM) | 0.0621 | 94.5% (inactive)
C[C@]12CC[C@H](O)CC1=CC[C@@H]1[C@@H]2CC[C@]2(C)C(c3cccnc3)=CC[C@@H]12 [Abiraterone (CB-7598)] (10 µM) | -0.0295 | 115% (inactive)
CCC(C(=O)O)c1ccc(CC(C)C)cc1 (configuration not stated) [butibufen] (10 µM) | 0.268 | 108% (inactive)
O=C(NCc1ccc(F)cc1)N1CCN2C(=O)OC(c3ccccc3)(c3ccccc3)[C@@H]2C1 (racemic) (10 µM) | 0.069 | 97% (inactive)
O=c1c(O)c(-c2ccc(O)c(O)c2)oc2cc(O)ccc12 [fisetin] (10 µM) | 0.115 | 111% (inactive)
